Among all 52,000 compounds or so, about 4,300 (8.3%) were called active. Only a selection was taken, and actives are over-represented in it overall. A number with no mark means an inactive call. No stated cut-off is given here; in the data, active means survival mostly below about 52% (no sharp cut-off); inactive means mostly above about 56%.
Tested on: DeltatarO mutant
Experiment: S. aureus survival, RN4220 and DeltatarO strains – OD600, teichoic acid synthesis inhibitors, primary screen (AID 463173)
Conditions: S. aureus RN4220 wild type/DeltatarO growth, OD600, 18 h, hits give low values, screened at 18.75 µg/mL (by protocol)

| Structure (SMILES) | survival |
| --- | --- |
| COc1cc(C2C(C(=O)Nc3ccc(C)cc3C)=C(C)Nc3nc(SCc4ccccc4)nn32)cc(OC)c1OC (centres undefined) | 64% |
| COc1cccc(C(=O)NCC(c2ccc(N(C)C)cc2)N2CCc3ccccc32)c1OC (centres undefined) | 93% |
| CCOC(=O)c1cnc2cc(Cl)c(OC)cc2c1Nc1ccc(Br)cc1C | 102% |
| CCOC(=O)C1CCN(C(c2ccc(C)cc2)c2c(O)cc(C)n(CCOC)c2=O)CC1 (centres undefined) | 76% |
| COc1ccc(-n2nc(C(=O)Nc3cccc(C(F)(F)F)c3)c3c4ccccc4n(C)c3c2=O)cc1 | 78% |
| COc1ccc(OC)c(CCNc2nc3cc(OC)c(OC)cc3c3nc(-c4cccnc4)nn23)c1 | 126% |
| Cc1cccc(CNC(=O)CN2C(=O)CCn3nc(-c4cn(C)c5ccccc45)cc32)c1 | 119% |
| Cc1cccc(Oc2nc3c(c(=O)n(C)c(=O)n3C)n2Cc2ccccc2)c1C | 53% |
| CCCCN(C)CCNC(=O)Cn1ncc2c([nH]c3ccccc32)c1=O | 8% (active) |
| C=CCNC(=O)CSc1nc2cc(C)cc(C)c2cc1C#N | 58% |
| O=C(Nc1ccc(C(=O)OCc2cc(=O)n3ccsc3n2)cc1)c1cccc(F)c1 | 102% |
| COc1ccc(-c2cn3c(n2)sc2cc(C(=O)NC4CCCCCC4)ccc23)cc1 | 73% |
| CCOc1ccc(C(=O)Oc2c(Sc3ccccc3)c(C)nn2C(C)(C)C)cc1OCC | 57% |
| Brc1ccc(NCc2ccco2)cc1 | 96% |
| CCc1ccc(Nc2ncnc3c2cnn3-c2cc(Cl)ccc2C)cc1 | 77% |
| CS(=O)(=O)c1ncc(Cl)c(C(=O)N(Cc2ccc(Cl)cc2)Cc2ccco2)n1 | 4% (active) |
| CC(C)c1ncc(C(O)c2cccc3ccccc23)n1C (centres undefined) | 56% (active) |
| Cc1nc2c(C(=O)NCCc3ccc(Cl)cc3)cnn2c(C)c1Cc1ccc(F)cc1 | 69% |
| CCS(=O)(=O)c1ccccc1C(=O)N1CCN(c2nc3ccccc3s2)CC1 | 55% |
| Cc1nc2cc(-c3ccccc3)nn2c(C)c1CCC(=O)NCCc1ccccc1 | 54% |

| Structure (SMILES) | survival |
| --- | --- |
| CCOc1ccc(-c2nc(-c3ccccc3)c(-c3ccccc3)[nH]2)cc1OCC | 142% |
| CCOc1cc(-c2ccc(OC(=O)c3ccc(OC)cc3)c(OC)c2)cc(=O)c2c(C)oc(C)c12 | 41% (active) |
| CCN(CC)S(=O)(=O)c1ccc2oc(C(=O)NCc3ccccc3OC)c(C)c2c1 | 71% |
| O=C(CSc1nc(=O)n(Cc2ccco2)c2c1CCC2)NCc1ccc(Cl)cc1 | 69% |
| Cc1nc2c(C(=O)NCc3ccccc3Cl)cnn2c(C)c1Cc1ccccc1 | 79% |
| COc1ccc(NC(=O)C2=CC(c3ccc4c(c3)OCO4)=NS(=O)(=O)N2C)cc1 | 88% |
| COc1cc2c(cc1NC(=O)COc1cc(C)cc(C)c1)oc1ccccc12 | 59% |
| CCCN1CCN(CCCNC(=O)c2cc3c(=O)[nH]c4ccccc4c3s2)CC1 | 79% |
| COC(=O)C(Cc1c[nH]c2ccccc12)NC(=O)COc1cccc(C)c1 (centres undefined) | 65% |
| Cc1ccc(C(=O)Nc2ccc3nc(N4CCCCC4)cc(C)c3c2)cc1F | 55% |
| Cc1ccc(NC(=O)NCCOCCn2c(=O)oc3ccccc32)cc1C | 86% |
| CCC(=O)Nc1ccc(C(=O)Nc2c[nH]c(=O)[nH]c2=O)cc1 | 85% |
| COc1ccc(NC(=O)CCCSc2nc(-c3ccco3)cc(C(F)(F)F)n2)c(OC)c1 | 16% (active) |
| CCN(CC)C(=O)Cn1c(C)c(C#N)c2ccccc21 | 96% |
| CCOc1ccccc1CNC(=O)C1CCN(S(=O)(=O)c2ccc3[nH]c(=O)ccc3c2)CC1 | 25% (active) |
| O=C(c1ccccc1Cl)N(Cc1ccco1)c1ccccn1 | 55% |
| COc1ccc2cc3cc(C(=O)Nc4ccccc4C)oc3nc2c1 | 116% |
| CCOC(=O)c1c(NC(=O)c2ccc(S(=O)(=O)N(CCOC)CCOC)cc2)sc2c1CC(C)(C)NC2(C)C | 78% |
| Cc1ccc(C)c(N2CCN(S(=O)(=O)c3ccc(F)c(C(=O)Nc4ccc(Cl)cc4Cl)c3)CC2)c1 | 96% |
| COc1cccc(NC(=O)c2nnn(Cc3ccc(OC)c(Br)c3)c2N)c1 | 57% |

| Structure (SMILES) | survival |
| --- | --- |
| COc1ccc(CCNC(=O)c2ccc(-n3c(C)cc4c3CCC(C)C4)cc2)cc1OC (centres undefined) | 52% (active) |
| Cc1ccc2c(=O)cc(C(=O)Nc3c(C)n(C)n(-c4ccccc4)c3=O)oc2c1 | 39% (active) |
| CCC(Sc1nc2cc(OC)c(OC)cc2c2nc(-c3ccccc3)nn12)C(=O)Nc1cccc(C)c1 (centres undefined) | 80% |
| COc1ccc(-c2nc3c(C#N)c[nH]n3c2NC2CCCC2)c(OC)c1 | 65% |
| CCCCN(C)CCNC(=O)c1cc(-c2ccc(Cl)s2)nc2ccccc12 | 62% |
| CCn1cc(C(=O)N2CCN(c3ccc(C)cc3)C(C)C2)c(=O)c2cc(S(=O)(=O)N3CCCC3)ccc21 (centres undefined) | 87% |
| CN(C)c1ccc(-c2nc(-c3ccccn3)no2)cc1[N+](=O)[O-] | 42% (active) |
| COc1ccc(Cn2c(=O)[nH]c3cc(C(=O)N4CCN(c5cc(C)ccc5C)CC4)ccc3c2=O)cc1 | 73% |
| CC(=O)Oc1ccc(Nc2nc3nonc3nc2Nc2ccccc2)cc1 | 83% |
| Cc1oc2ncn(C)c(=O)c2c1C(=O)NCc1ccc(Cl)cc1 | 84% |
| Nc1nnc(CSCc2ccccc2)s1 | 109% |
| COc1ccccc1N1CCN(C(=O)c2c3c(nc4ccccc24)C(=O)N(C2CCCCC2)C3)CC1 | 94% |
| O=C(c1cc(S(=O)(=O)N2CCCC2)c[nH]1)N1CCN(c2cccc(Cl)c2)CC1 | 98% |
| O=S(=O)(Nc1cccc(-c2ccc(N3CCCCCC3)nn2)c1)c1ccccc1 | 6% (active) |
| Cc1ccc(CNS(=O)(=O)c2ccc(-c3cnc(C4CC4)o3)cc2)cc1 | 76% |
| O=C(Nc1cccc(Cl)c1N1CCOCC1)c1ccco1 | 90% |
| CC(C)Oc1ccccc1-c1nc(SCC(=O)c2ccc(F)cc2)n[nH]1 | 40% (active) |
| Cc1ccc(-c2noc(CSc3nnc(C)n3-c3ccc(F)cc3)n2)cc1 | 61% |
| CCCOc1ccc(CNC(=O)C(NS(=O)(=O)c2cccs2)C(C)C)cc1 (centres undefined) | 77% |

Reference: PubChem BioAssay AID463173 (ICCB-Longwood Screening Facility, Harvard Medical School, 2010)
